# Screening results deposited in PubChem by National Center for Advancing Translational Sciences (NCATS).
# KB-3-1 tox: KB-3-1 parental cell cytotoxicity | Potency, µM (doses to about 46.1 µM), hits mostly cytotoxic | hit rate 1.4% among 400,000 | KB-3-1 viability, CellTiter-Glo ATP luminescence, 72 h; also: potency is read from the fitted curve at half-maximal effect; % is scaled to controls: 0 for no effect and ±100 for the full control effect; nearly all actives have a fitted effect of over 60% in size
#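 Multi-concentration cytotoxicity screen in KB-3-1 cells grown in DMEM lacking phenol red with 10% FBS. After 72 h at 37 °C with compound, ATP-dependent luminescence was recorded.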
# SW480 rerep: induces DNA re-replication in SW480 colon adenocarcinoma cells; AID 624297; hit rate 1.8% among 340,000; SW480 DNA re-replication, Hoechst DNA content imaging, 48 h; Potency, µM (highest dose often 46.1 µM), for inactives: top-dose re-replication activation, actives largely listed as activators; also: potency is read from the fitted curve at half-maximal effect; % of control where 0% means no effect; nearly all actives have a fitted effect of over 55% in size
#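 Compounds, transferred as 23 nL by pin tool, were incubated with cells for 48 hr; DNA content per nucleus was then quantified by Hoechst staining and fluorescence plate imaging.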
# D3 ag: agonists of human D3 dopamine receptor; AID 652048; max activation, %; hit rate 0.58% among 410,000; D3R DiscoveRx beta-arrestin cells, luminescence, 90 min; in the data active = max activation above about 30%; also: 0% is about no effect
# Target sequence (P35462 whole entry, looked up): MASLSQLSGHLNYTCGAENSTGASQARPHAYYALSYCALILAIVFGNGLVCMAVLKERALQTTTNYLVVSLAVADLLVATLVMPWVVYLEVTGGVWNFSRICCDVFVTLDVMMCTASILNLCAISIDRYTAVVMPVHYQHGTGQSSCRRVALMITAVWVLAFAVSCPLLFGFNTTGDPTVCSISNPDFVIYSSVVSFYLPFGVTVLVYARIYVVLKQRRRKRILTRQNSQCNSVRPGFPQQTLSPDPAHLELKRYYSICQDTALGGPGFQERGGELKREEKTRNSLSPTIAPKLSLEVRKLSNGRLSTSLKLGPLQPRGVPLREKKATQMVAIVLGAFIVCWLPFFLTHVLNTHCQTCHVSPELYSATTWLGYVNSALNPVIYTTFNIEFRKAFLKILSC
#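 Cells at 1500/well, incubated overnight, then treated with pinned compounds (dopamine as control) for 90 min at 37 degrees C. DiscoveRx reagent added for 30 - 60 minutes at room temperature; luminescence read.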
# MCF10A rereplic: DNA re-replication induction in MCF 10a cells; MCF 10A DNA re-replication, Hoechst nuclear intensity, 48 h; Potency, µM (top dose mostly 46.1 µM), for the others: at the highest dose activity, positive = re-replication, actives largely listed as activators; hit rate 2.9% among 350,000; AID 624296; also: potency is read from the fitted curve at half-maximal effect; % of control where 0% means no effect; nearly all actives have a fitted effect of over 50% in size
# D3 antag: D3 dopamine receptor (human) antagonism. D3R cells, DiscoveRx beta-arrestin luminescence, antagonist mode; hits give low values. max response, negative = inhibition, %. hit rate 2.5% among 360,000. AID 652054; in the data active = max response below about -50%; inconclusive = no clear call, values can overlap the other calls; also: % is scaled to controls: 0 for no effect and ±100 for the full control effect
#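 Cells expressing the human receptor were seeded at 1500 cells/well, incubated overnight at 37 degrees C in 5% CO2, then exposed to library compounds with dopamine controls for 90 minutes at 37 degrees C before luminescent detection.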
# KB-V1 cytotox: KB-V1 MDR subline cytotoxicity | KB-V1 MDR cells viability, CellTiter-Glo, 72 h | hit rate 3.4% among 400,000 | Potency, µM (highest dose often 46.1 µM), most hits filed as cytotoxic; also: potency is read from the fitted curve at half-maximal effect; % is scaled to controls: 0 for no effect and ±100 for the full control effect; nearly all actives have a fitted effect of over 60% in size
#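 qHTS viability screen in drug-selected KB-V1 MDR cells: 72 h compound treatment at 37 degrees C, ATP luminescence end point.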
# The depositor's hits bear a star; i = inactive; ? = inconclusive; . = no result shown; [ ] = remark or other dose. Most compounds without a hit are left out; they make up all but 8.9% or so of the library. Unless noted, calls follow the shape of the dose curve; as a rule, active = well fitted curve in the direction sought with a large enough effect; inconclusive = small, poorly fitted or top-dose-only effect, or another doubt; inactive = no such curve, though single readings can be large; an effect the other way counts as inactive or inconclusive.
SMILES,KB-3-1 tox,SW480 rerep,D3 ag,MCF10A rereplic,D3 antag,KB-V1 cytotox
COc1ccc(-c2sc3cc(OC)c(OC)cc3c2-c2ccc(O)cc2)cc1,i,21µM*,2,?,19,i
O=C(CCCNS(=O)(=O)c1cccc2nsnc12)NCCc1ccccc1,i,3%,-7,0%,4,i
COc1ccccc1C1C2=C(CC(C)(C)CC2=O)N(CC(=O)O)C2=C1C(=O)CC(C)(C)C2,i,-33%,-1,21µM*,2,i
O=C(Nc1cc(S(=O)(=O)N2CCOCC2)ccc1N1CCCCC1)c1ccccc1,i,-8%,1,15%,-1,5.2µM*
CC(=O)Nc1ccc2[nH]c(C)cc(=O)c2c1,i,-4%,-4,-2%,-20,?
COc1ccc(-c2noc(-c3ccccc3C(=O)NCc3ccco3)n2)cc1,i,3%,5,4%,1,?
CCOC(=O)c1ccc(NC(=O)c2oc3c(c2C)-c2nn(Cc4ccccc4Cl)cc2CC3)cc1,.,.,-9,.,.,.
CCN1CCc2nc(N)sc2C1,i,2%,40*,0%,19,i
CCOC(=O)C1=C(CSCc2ccccc2)NC(=O)NC1c1cc(C)ccc1C (configuration not stated),i,?,26,?,-22,9.2µM*
CC(=O)Nc1ccc(NC2=C/C(=N/S(=O)(=O)c3cccs3)c3ccccc3C2=O)cc1,21µM*,4.1µM*,-18,8.2µM*,-66*,i
CCOC(=O)c1c(Nc2ccccc2)sc(/C=C2\C=Nc3ccccc32)c1O,i,-5%,-3,25%,-19,i
CSCC[C@H](NC(=O)OC(C)(C)C)c1nnc(SCc2ccc(F)cc2)o1,i,2%,10,?,-2,21µM*
Cc1cc(C)c2c(n1)nn1c(NCCCN(C)C)cc(C)nc21,i,21µM*,3,?,13,i
COCc1nnc(NS(=O)(=O)c2ccc(OC)cc2)s1,i,-5%,-8,-4%,47,i
COc1ccc(N(C)S(=O)(=O)c2cccc(C(=O)Nc3nc4ccccc4[nH]3)c2)cc1,?,?,5,?,11,16µM*
O=[N+]([O-])c1ccc(S(=O)(=O)NCC(c2cccnc2)N2CCc3ccccc3C2)cc1 (configuration not stated),i,-9%,-4,20%,3,i
Cc1ccc(S(=O)(=O)C=CS(=O)(=O)c2ccc(C)cc2)cc1,?,.,-17,.,-99*,i
CN(C)c1ccc(CN(Cc2ccco2)C(=O)COc2ccc(F)cc2)cc1,.,.,-8,.,.,.
O=C(CN1C(=O)CCC1=O)c1ccc(-c2ccccc2)cc1,i,-39%,-2,-7%,5,i
COc1ccccc1N1CCN(S(=O)(=O)c2ccc3c(c2)CCCN3C(C)=O)CC1,i,.,2,.,.,i
FC(F)(F)c1nc2ccccc2c2nc3ccccc3n12,i,-691%,11,4%,14,i
Cc1ccc(S(=O)(=O)N2CCCC2C(=O)N(C)Cc2cccs2)cc1 (configuration not stated),i,-6%,1,7%,24,21µM*
CCN(CC(=O)Nc1cccc(OC)c1)c1ncnc2sc(C)c(C)c12,?,-140%,6,-57%,41,2.3µM*
CCOc1cc(CNC(=O)CSc2n[nH]c(-c3ccccc3)n2)cc(OCC)c1OCC,i,.,6,.,.,i
CCCc1cc(-c2ccc3c(c2)COc2c4ccccc4nn2-3)on1,i,-3%,14,16µM*,0,i
SMILES,KB-3-1 tox,SW480 rerep,D3 ag,MCF10A rereplic,D3 antag,KB-V1 cytotox
COc1ccc(CNC(=O)CC(C)n2nc(C)cc2C)cc1 (configuration not stated),i,.,8,.,.,i
Cn1cc(S(=O)(=O)N2CCCCCC2)cc1C(=O)N1CCN(c2cccc(Cl)c2)CC1,i,.,-4,.,.,i
COc1cc(/C=N\Nc2ccc([N+](=O)[O-])cc2)ccc1OCC(=O)Nc1ccc(C)c(C)c1,?,21µM*,-2,5.8µM*,-3,i
O=C(CSc1nnc(-c2ccc(Cl)cc2)n1-c1ccccc1)N/N=C/c1ccccc1C(=O)O,i,?,1,18%,10,i
CCc1nnc(NS(=O)(=O)c2ccc(NC(=O)c3cccc(OC)c3)cc2)s1,i,1%,5,2%,4,?
CC(=O)Nc1ccc(C(=O)Nc2cccc(S(=O)(=O)N(C)c3ccccc3)c2)cc1,i,-23%,4,5%,-23,i
Ic1ccc(Nc2nc(NCCN3CCOCC3)nc(N3CCOCC3)n2)cc1,i,.,.,.,.,i
COc1ccc(Cl)cc1NC(=O)Cn1ccn(Cc2ccc(C)cc2)c(=O)c1=O,.,.,-8,.,.,.
O=C(Nc1ccc(N2CCOCC2)c(Cl)c1)c1ccccc1Cl,i,1%,1,-44%,-53*,i
Cc1cc(C)c2sc(N3CCN(C(=O)C4CC4)CC3)nc2c1,i,.,-11,.,.,i
CC1(C(=O)Nc2ccccc2)Cc2c(-c3ccc4c(c3)OCO4)ccnc2O1 (configuration not stated),?,.,5,.,0,?
O=C(NCc1ccco1)c1ccc2c(c1)N(Cc1ccccc1)C(=O)CS2,i,2%,-1,-6%,-7,5.8µM*
FC(F)(F)c1nnc2c(Sc3ccc(Cl)cc3)nc3ccccc3n12,3.7µM*,?,0,472%[0.0737 µM],11,?
CC(=O)c1cccc(NC(=O)CN2C(=O)c3ccccc3Sc3ncccc32)c1,i,.,8,.,.,i
Cc1ccc(OCCCC(=O)NCc2ccco2)cc1,i,-3%,22,0%,-30,i
CC(C)c1ccc(NC(=O)CCS(=O)(=O)c2ccc3c(c2)CC(=O)N3C)cc1,i,.,-16,.,.,i
CC1CCc2c(sc(NC(=O)COc3ccccc3C(C)(C)C)c2C#N)C1 (configuration not stated),i,.,-9,.,.,i
C=CCNCCCCOc1ccc(OCc2ccccc2)cc1,i,21µM*,-6,?,-10,i
CCNC(=S)N(CCc1c(C)[nH]c2ccc(Cl)cc12)Cc1ccco1,23µM*,18µM*,-2,?,-12,i
CCCN1CCN(CC2=C(C(=O)OCC)C(c3ccc(OC(C)C)cc3)NC(=O)N2)CC1 (configuration not stated),i,.,-17,.,.,i
CCCCc1ccc(-n2nc3cc(Cl)c(NC(=O)c4ccc(OC)cc4)cc3n2)cc1,i,.,1,.,.,i
Cc1ccc(NC2=NC3(CCCCC3)N=C(N)N2)c(C)c1,7.3µM*,5%,-29,15%,-22,i
CCOC(=O)C1CCN(Cc2cnc(Oc3ccc(OC)cc3)s2)CC1,i,-3%,3,7%,-55*,i
Cc1cccc(N2CCN(C(=O)c3oc(=O)c4ccccc4c3-c3ccccc3)CC2C)c1 (configuration not stated),i,.,2,.,.,i
